Common to all, as to experiment: cell viability relative to vehicle control; higher = less cytotoxic
Holding throughout (details): 10 µM

For assay [1], the system named is K562. The gist of the method: (§1)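 CRISPR-edited mutant clones and isogenic wild-type clones from four leukaemia lines were screened against Selleck bioactive, kinase and epigenetic probe libraries, with identity-inconsistent compounds excluded. Each compound was acoustically dispensed at a single 10 µM dose into 384-well plates holding 2000 cells in 50 µL medium per well. After 48 h the supernatant was removed and CellTiter-Glo luminescence was read. Viability was expressed as percent of the on-plate vehicle control and analysed in Genedata Screener.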

In assay [2] the test system is MARIMO. An outline of the steps:
as §1

In assay [3] the test system is MOLM14. An outline of the steps:
as §1

Assay [4] deals with OCI-AML2. The gist of the method:
as §1

Here are results for nine compounds from the supplement of paper PMC10981050.

Values joined by “and” are separate entries in the source; they are usually repeats but may differ in a detail not shown here. Identical values can stand only once. Counter-ions that a name gives are not always drawn.

What is called cell viability is a read-out of living cells in per cent, often relative to untreated cells.

As to `C=CCc1ccc(O)c(-c2cc(CC=C)ccc2O)c1` [Magnolol], the cell viability is 85.6% and 95.6% in assay [1] (SRSF2 genotype: SRSF2 P95H/wt); 96.6% in assay [1] (SRSF2 genotype: SRSF2 wt/wt); 99.5% in assay [2] (SRSF2 genotype: SRSF2 P95H/wt); 112% in assay [2] (SRSF2 genotype: SRSF2 wt/wt); 93.9% in assay [3] (SRSF2 genotype: SRSF2 P95H/wt); 103% in assay [3] (SRSF2 genotype: SRSF2 wt/wt). Besides, the cell viability in assay [4] (SRSF2 genotype: P95H/wt) was 86.2%; in assay [4] (SRSF2 genotype: wt/wt), 106%.
On to `NC1=N[C@@]2(c3cc(NC(=O)c4ccc(F)cn4)ccc3F)COC[C@H]2CS1`, for which the cell viability in assay [1] (SRSF2 genotype: SRSF2 P95H/wt) is 94.7% and 91.1%; in assay [1] (SRSF2 genotype: SRSF2 wt/wt), 86.1%; in assay [2] (SRSF2 genotype: SRSF2 P95H/wt), 89.6%; in assay [2] (SRSF2 genotype: SRSF2 wt/wt) it was 98.4%; in assay [3] (SRSF2 genotype: SRSF2 P95H/wt), 99.7%; in assay [3] (SRSF2 genotype: SRSF2 wt/wt) it was 94.2%. The cell viability in assay [4] (SRSF2 genotype: P95H/wt) was determined as 94.4%; in assay [4] (SRSF2 genotype: wt/wt), 92.6%.
`CN1CCC(CNc2ccc3ncc(-c4cccc(OC(F)(F)F)c4)n3n2)CC1` [SGI-1776 free base]: the cell viability in assay [1] (SRSF2 genotype: SRSF2 P95H/wt) was 1.35% and 1.49%; in assay [1] (SRSF2 genotype: SRSF2 wt/wt), 2.08%; in assay [2] (SRSF2 genotype: SRSF2 P95H/wt) it was 0.84%; in assay [2] (SRSF2 genotype: SRSF2 wt/wt) it was 2.75%; in assay [3] (SRSF2 genotype: SRSF2 P95H/wt), 0.45%; in assay [3] (SRSF2 genotype: SRSF2 wt/wt), 0.48%. In addition, the cell viability was 0.42% in assay [4] (SRSF2 genotype: P95H/wt) and 0.66% in assay [4] (SRSF2 genotype: wt/wt).
Consider `CC(=O)O[C@]1(C(C)=O)CC[C@H]2[C@@H]3C[C@H](C)C4=CC(=O)CC[C@]4(C)[C@H]3CC[C@@]21C` [Medroxyprogesterone acetate], for which the cell viability is 82.5% and 92.8% in assay [1] (SRSF2 genotype: SRSF2 P95H/wt); 94.7% in assay [1] (SRSF2 genotype: SRSF2 wt/wt); 104% in assay [2] (SRSF2 genotype: SRSF2 P95H/wt); 73% in assay [2] (SRSF2 genotype: SRSF2 wt/wt); 112% in assay [3] (SRSF2 genotype: SRSF2 P95H/wt); 102% in assay [3] (SRSF2 genotype: SRSF2 wt/wt). Besides, the cell viability was 98.5% in assay [4] (SRSF2 genotype: P95H/wt) and 87.5% in assay [4] (SRSF2 genotype: wt/wt).
Consider `CN(C)C(=N)NC(=N)N` [Metformin hydrochloride (Glucophage)], for which the cell viability was found to be 108% in assay [1] (SRSF2 genotype: SRSF2 P95H/wt); 110% in assay [1] (SRSF2 genotype: SRSF2 wt/wt); 108% in assay [2] (SRSF2 genotype: SRSF2 P95H/wt); 110% in assay [2] (SRSF2 genotype: SRSF2 wt/wt); 105% in assay [3] (SRSF2 genotype: SRSF2 P95H/wt); 104% in assay [3] (SRSF2 genotype: SRSF2 wt/wt). Also, the cell viability in assay [4] (SRSF2 genotype: P95H/wt) turned out to be 102%; in assay [4] (SRSF2 genotype: wt/wt) it was 116%.
On to `COc1ccnc(C[S+]([O-])c2nc3cc(-n4cccc4)ccc3[nH]2)c1C` (configuration not stated) [Ilaprazole], for which the cell viability is 90.7% and 95.4% in assay [1] (SRSF2 genotype: SRSF2 P95H/wt); 92.4% in assay [1] (SRSF2 genotype: SRSF2 wt/wt); 87.3% in assay [2] (SRSF2 genotype: SRSF2 P95H/wt); 105% in assay [2] (SRSF2 genotype: SRSF2 wt/wt); 99.9% in assay [3] (SRSF2 genotype: SRSF2 P95H/wt); 101% in assay [3] (SRSF2 genotype: SRSF2 wt/wt). Further, the cell viability in assay [4] (SRSF2 genotype: P95H/wt) amounted to 82.5%; in assay [4] (SRSF2 genotype: wt/wt) it was 97.3%.
For `C[C@@H]1COC(Nc2ccc3ncnc(Nc4ccc(OCc5nccs5)c(Cl)c4)c3c2)=N1` [Varlitinib], the cell viability in assay [1] (SRSF2 genotype: SRSF2 P95H/wt) is 86.5% and 83.2%; in assay [1] (SRSF2 genotype: SRSF2 wt/wt), 88.1%; in assay [2] (SRSF2 genotype: SRSF2 P95H/wt), 89.2%; in assay [2] (SRSF2 genotype: SRSF2 wt/wt), 109%; in assay [3] (SRSF2 genotype: SRSF2 P95H/wt) it was 91.7%; in assay [3] (SRSF2 genotype: SRSF2 wt/wt) it was 96.3%. Besides, the cell viability in assay [4] (SRSF2 genotype: P95H/wt) came out at 87%; in assay [4] (SRSF2 genotype: wt/wt), 88.2%.
Turning to `CCOC(=O)/C=C\C(=O)OCC` [Diethylmaleate], the cell viability in assay [1] (SRSF2 genotype: SRSF2 P95H/wt) is 102% and 96.1%; in assay [1] (SRSF2 genotype: SRSF2 wt/wt) it was 99.8%; in assay [2] (SRSF2 genotype: SRSF2 P95H/wt), 97.5%; in assay [2] (SRSF2 genotype: SRSF2 wt/wt), 109%; in assay [3] (SRSF2 genotype: SRSF2 P95H/wt) it was 104%; in assay [3] (SRSF2 genotype: SRSF2 wt/wt), 105%. Moreover, the cell viability in assay [4] (SRSF2 genotype: P95H/wt) turned out to be 98.9%; in assay [4] (SRSF2 genotype: wt/wt) it was 111%.
In the case of `O=C(CCNC(=O)c1ccc(OC(F)(F)F)cc1)N[C@@H]1CCCc2ccccc21`, the cell viability is 105% and 110% in assay [1] (SRSF2 genotype: SRSF2 P95H/wt); 91.3% in assay [1] (SRSF2 genotype: SRSF2 wt/wt); 96% in assay [2] (SRSF2 genotype: SRSF2 P95H/wt); 105% in assay [2] (SRSF2 genotype: SRSF2 wt/wt); 93.7% in assay [3] (SRSF2 genotype: SRSF2 P95H/wt); 94.6% in assay [3] (SRSF2 genotype: SRSF2 wt/wt). Also, the cell viability turned out to be 93.8% in assay [4] (SRSF2 genotype: P95H/wt) and 106% in assay [4] (SRSF2 genotype: wt/wt).
